Only some compounds are listed: those with a hit (about 1.8% of all), similar ones and a draw of the others.
NadD block: inhibitors of S. aureus NadD, primary screen, biochemical, colorimetric, uHTS | inhibition, % at 20 µM | 0.78% of 360,000 active | purified NadD enzyme, colorimetric absorbance read-out | AID 602399, 2012; in the data active = inhibition above about 26%
PHOSPHO1 block: PubChem AID 1565 | 1.1% of 290,000 active | inhibition, % at 13.3 µM | recombinant PHOSPHO1, absorbance phosphatase assay | Phosphoethanolamine/phosphocholine phosphatase (Homo sapiens), Q8TCT1; in the data active = inhibition above about 60%
p-CIP stab down: p/CIP-EGFP fusion destabilizers, primary screen, fluorescence, F442A cells; decrease of EGFP signal, % at 10 µM; 0.01% of 290,000 active; Q05BA5; AID 1984, 2009; 16 h;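 active = EGFP signal decrease of at least 30% at 10 µM or well 3 SD below plate mean, unless failing retest; inactive = the rest, including hits failing retest or dose response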
Target sequence (Q05BA5 1-1403): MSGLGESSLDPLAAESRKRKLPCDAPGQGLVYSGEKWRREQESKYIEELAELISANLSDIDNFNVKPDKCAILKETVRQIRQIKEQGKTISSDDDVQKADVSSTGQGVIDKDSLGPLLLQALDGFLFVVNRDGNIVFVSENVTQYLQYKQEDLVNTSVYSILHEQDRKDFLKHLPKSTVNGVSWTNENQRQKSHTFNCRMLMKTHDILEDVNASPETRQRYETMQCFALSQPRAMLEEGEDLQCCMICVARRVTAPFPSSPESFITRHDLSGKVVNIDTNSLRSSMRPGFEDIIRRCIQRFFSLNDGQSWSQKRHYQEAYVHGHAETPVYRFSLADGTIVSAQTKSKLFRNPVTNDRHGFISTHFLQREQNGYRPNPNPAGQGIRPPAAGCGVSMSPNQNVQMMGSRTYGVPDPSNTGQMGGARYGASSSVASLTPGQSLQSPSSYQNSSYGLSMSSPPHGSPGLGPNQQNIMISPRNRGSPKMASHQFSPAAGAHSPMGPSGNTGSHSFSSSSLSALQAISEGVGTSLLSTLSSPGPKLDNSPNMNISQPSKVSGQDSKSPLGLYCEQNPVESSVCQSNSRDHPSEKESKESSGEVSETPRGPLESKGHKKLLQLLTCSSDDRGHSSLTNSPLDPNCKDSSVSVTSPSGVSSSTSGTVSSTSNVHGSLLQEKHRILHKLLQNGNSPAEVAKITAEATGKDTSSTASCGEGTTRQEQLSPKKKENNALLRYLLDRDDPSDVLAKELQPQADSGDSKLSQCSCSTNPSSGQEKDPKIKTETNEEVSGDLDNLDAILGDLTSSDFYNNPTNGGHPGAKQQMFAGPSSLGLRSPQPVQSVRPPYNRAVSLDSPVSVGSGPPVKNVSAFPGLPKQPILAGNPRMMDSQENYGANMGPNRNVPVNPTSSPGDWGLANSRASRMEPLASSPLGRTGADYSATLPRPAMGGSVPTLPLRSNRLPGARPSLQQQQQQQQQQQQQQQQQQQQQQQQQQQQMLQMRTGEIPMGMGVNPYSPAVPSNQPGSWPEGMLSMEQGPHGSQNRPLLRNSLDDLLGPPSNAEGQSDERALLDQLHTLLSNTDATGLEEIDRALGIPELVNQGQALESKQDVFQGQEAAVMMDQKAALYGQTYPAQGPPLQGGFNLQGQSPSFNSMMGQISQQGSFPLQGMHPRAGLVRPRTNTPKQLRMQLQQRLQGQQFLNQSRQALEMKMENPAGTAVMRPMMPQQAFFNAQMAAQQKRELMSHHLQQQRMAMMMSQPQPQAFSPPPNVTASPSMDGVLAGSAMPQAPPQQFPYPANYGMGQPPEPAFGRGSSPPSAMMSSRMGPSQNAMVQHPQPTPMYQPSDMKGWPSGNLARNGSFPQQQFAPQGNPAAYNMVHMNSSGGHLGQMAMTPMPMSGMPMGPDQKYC
SUMO HTRF inh: inhibitors of in vitro SUMOylation cascade, primary screen, biochemical, HTRF, uHTS; inhibition, % at 35 µM; AID 2006, 2009; 0.36% of 290,000 active; HTRF SUMOylation assay, SAE1/SAE2 + UBC9; SUMO-conjugating enzyme UBC9 (Homo sapiens), P63279; in the data active = inhibition above about 50%, passing the limit was not always enough; inconclusive = no clear call, values can overlap the other calls
* = called active by the depositor; u = inconclusive; x = not tested or not shown.

SMILES | NadD block | PHOSPHO1 block | p-CIP stab down | SUMO HTRF inh
CCCCn1c(NC(=O)c2ccco2)c(C(=O)OCC)c2nc3ccccc3nc21 | 15 | -7 | -22 | 103
CCn1nc(-c2cccs2)nc2c(=O)n(C)c(=O)nc1-2 | 2 | 54 | -14 | 101*
CCCCn1c(NS(=O)(=O)c2ccc(C)cc2)c(C(=O)OCC)c2nc3ccccc3nc21 | 23 | 1 | -2 | 99*
N[C@@H](Cc1c[nH]c2ccccc12)c1nnc(SCc2ccc(F)cc2)o1 | -10 | 62* | 5 | -19
O=C1NC(=O)N(Cc2ccc(F)cc2)C(=O)/C1=C\c1ccc([N+](=O)[O-])s1 | 37* | 3 | -18 | 63*
O=C(NCC1=C(c2cccc3ccccc23)C[C@@H]2CC[C@H]1N2Cc1ccco1)c1cccnc1 | 3 | x | x | x
CCC1(OC(=O)CN)C(=O)OCc2c1cc1n(c2=O)Cc2cc3ccccc3nc2-1 (stereo not given) | -4 | 32 | -14 | 57*
S=C(c1ccc(Cl)cc1)N1CCOCC1 | -1 | 62* | -4 | 3
C[N+]12CCC(CC1)C(C#N)(N1CCOCC1)C2 (stereo not given) | 10 | 101* | 2 | 18
CC[C@@]1(O)C(=O)OCc2c1cc1n(c2=O)Cc2cc3ccccc3nc2-1 | x | 42 | -19 | 49
COC(=O)C1=C(c2c(C)noc2C)C[C@@H]2CC[C@H]1N2C(=O)N1CCC(C)CC1 | 0 | x | x | x
Cc1ccc(/C=C2\C(=O)NC(=S)N(c3ccccc3F)C2=O)s1 | 16 | -9 | -19 | 9
O=C(O)C1(Br)CC12c1ccccc1-c1ccccc12 (stereo not given) | 0 | x | x | x
CN1C(=O)/C(=C/c2cccn2-c2ccc3ccccc3c2)C(=O)NC1=S | 44* | -3 | -24 | 12
CCCNC(=O)c1c(N)n(CC2CCCO2)c2nc3ccccc3nc12 (stereo not given) | 0 | 19 | -5 | 102*
Nc1c(C(=O)NCc2ccco2)c2nc3ccccc3nc2n1Cc1ccccc1 | 17 | -13 | -12 | 101*
COc1ccc(CN2C(=O)NC(=O)/C(=C/c3ccc([N+](=O)[O-])s3)C2=O)cc1 | 45* | -14 | -25 | 46
CN(C)CCN(C(=O)COc1ccc(Cl)cc1)c1nc2cc3c(cc2s1)OCO3 | -1 | 63* | 9 | 5
COc1ccc(-c2ccc3c(c2)CNCc2cnnn2-3)cc1 | -5 | x | x | x
O=C1NC(=O)N(Cc2ccc(F)cc2)C(=O)/C1=C\c1ccc(N2CCCC2)cc1 | 33* | 33 | -18 | 36
CC(=O)C1CCC2C3CC(O)C4CC(O)CCC4(C)C3CCC12C (stereo not given) | -2 | x | x | x
Cc1ccccc1N1C(=O)NC(=O)/C(=C\c2ccc3c(c2)CCCN3Cc2ccccc2)C1=O | 39* | -10 | -20 | -6
CC(C)OC(=O)c1c(N)n(CC2CCCO2)c2nc3ccccc3nc12 (stereo not given) | 9 | 10 | -1 | 42
CCn1nc(/C=C/c2ccccc2)nc2c(=O)n(C)c(=O)nc1-2 | 1 | 41 | 11 | 99*
O=C(O)c1cccc2c1NC(C(=O)O)C1CC(Sc3ccccc3[N+](=O)[O-])C(Cl)C21 (stereo not given) | 14 | 62* | -11 | u
SMILES | NadD block | PHOSPHO1 block | p-CIP stab down | SUMO HTRF inh
COc1ccc(C(=O)CC(c2ccc3c(c2)OCO3)c2c(O)c3ccccc3oc2=O)cc1OC (stereo not given) | 0 | x | x | x
C[C@@H]1CN([C@@H](C)CO)C(=O)CCCn2cc(nn2)CO[C@H]1CN(C)C(=O)Oc1cccc2ccccc12 | 5 | x | x | x
CCOC(=O)c1c(-n2c(C)cc(C=C3C(=O)NC(=S)NC3=O)c2C)sc2c1CCCC2 | 46* | 36 | -2 | 5
COc1ccccc1N1C(=O)NC(=O)/C(=C/c2ccc([N+](=O)[O-])s2)C1=O | x | 8 | -15 | 34
COc1ccc(/C=C2/C(=O)NC(=O)N(c3ccccc3)C2=O)cc1CN1C(=O)c2ccccc2C1=O | -1 | 25 | -20 | 10
CCOc1cccc(OCC)c2c(C)[n+](CC3CCCO3)c(C)c1-2 (stereo not given) | 20 | 95* | -12 | 35
CC(=O)C1CCC2C3CCC4CC(O)CCC4(C)C3C(=O)CC12C (stereo not given) | -7 | x | x | x
CC(=O)c1ccc2c(c1)C1C(Cl)C(Sc3ccccc3[N+](=O)[O-])CC1C(C(=O)O)N2 (stereo not given) | 22 | -16 | 4 | 63
COC(=O)c1ccc(NC(=O)NC(=O)Oc2ccccc2)cc1 | 1 | x | x | x
CC(C)OCCCNC(=O)c1c(N)n(CC2CCCO2)c2nc3ccccc3nc12 (stereo not given) | 3 | 7 | -23 | 98*
Cc1ccc(OC(=O)N(C)C[C@H]2OCc3cnnn3CCCC(=O)N([C@@H](C)CO)C[C@H]2C)cc1 | -6 | x | x | x
Cc1ccc(N2C(=O)NC(=O)/C(=C\c3cc(C)n(-c4sc5c(c4C#N)CCCC5)c3C)C2=O)cc1 | 34* | -6 | -9 | 16
O=C(NC1CCCCC1)N1Cc2cc(N3CCOCC3)ccc2-n2nncc2C1 | 1 | x | x | x
Oc1ccc(/C=N/NP(=S)(c2ccccc2)c2ccccc2)c(O)c1O | 13 | 84* | -11 | 14
COC(=O)C1C2c3ccccc3C(c3ccccc32)C1(C)C(=O)OC (stereo not given) | 0 | x | x | x
COc1ccc(CCNCC2CCCO2)cc1 (stereo not given) | -3 | 13 | 11 | 8
CCN1C(=O)NC(=O)/C(=C/c2cc(C)n(-c3sc(C)c(C)c3C#N)c2C)C1=O | 9 | 10 | -7 | 9
Oc1ccccc1/C=N/NP(=S)(c1ccccc1)c1ccccc1 | -7 | 28 | 14 | -28
CN1CCC2(CC1)C(C#N)=C(N)NC(S)=C2C#N | 3 | 19 | -9 | 57*
Nc1c(C(=O)NCc2ccco2)c2nc3ccccc3nc2n1Cc1ccc(F)cc1 | 10 | -4 | -6 | 100*
CCCCn1c(N)c(C(=O)OCCOC)c2nc3ccccc3nc21 | 1 | 18 | -9 | 67*
CN1C2CNC(=O)CC1C1CCC2C1 (stereo not given) | 0 | x | x | x
Cc1ccc(/C=C2\C(=O)NC(=S)N(c3ccc(F)cc3)C2=O)s1 | 32* | 25 | -13 | 2
N[C@@H](Cc1c[nH]c2ccccc12)c1nnc(SCc2ccccc2)o1 | -4 | 22 | -2 | -8
Cn1ccnc1P(=S)(c1nccn1C)N1CCOCC1 | 3 | 76* | -4 | 14
C=C(C)CSc1nnc([C@@H](N)Cc2c[nH]c3ccccc23)o1 | 2 | 89* | 2 | 0
COc1ccc(N2C(=O)NC(=O)/C(=C/c3ccc([N+](=O)[O-])s3)C2=O)cc1 | 17 | -10 | -15 | 51*
COc1ccc(OCC(=O)N2CCN(Cc3ccc4c(c3)OCO4)CC2)cc1 | -3 | 45 | -19 | 12
O=C1NC(=S)N(Cc2ccco2)C(=O)/C1=C\c1cccs1 | x | 77* | -2 | 94*
COC(=O)C1=C(c2ccc(OCc3ccccc3)cc2)C[C@@H]2CC[C@H]1N2C | 11 | x | x | x
